About 79,000 compounds went through this panel and 15% of them were active in at least one assay; those are over-represented in the sample as a whole. Rule as the data show it: active = growth inhibition above about 70%; inactive = the rest.
What was measured:
[1] = NCI Yeast Anticancer Drug Screen. Data for the rad50 strain (AID 155);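 also: 0% = growth of vehicle-only cultures of the same strain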; settings: S. cerevisiae rad50 strain growth inhibition; at 50.0 µM; stronger effect = higher value
Outline: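 Growth of the mutant yeast was measured after compound exposure and referenced to vehicle-treated cultures.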

[2] = NCI Yeast Anticancer Drug Screen. Data for the mec2-1 strain (AID 157); settings: S. cerevisiae mec2-1 strain, at 50.0 µM, stronger effect = higher value
Outline: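 Readout is yeast growth inhibition, normalised to vehicle-treated controls, in the mec2-1 strain exposed to compound.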

[3] = NCI Yeast Anticancer Drug Screen. Data for the sgs1 mgt1 strain (AID 161);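 also: 0% = growth of cultures given vehicle only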; settings: S. cerevisiae sgs1 mgt1 strain, at 50.0 µM, stronger effect = higher value
Outline: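 Percent growth inhibition was derived by comparing compound-exposed mutant yeast with vehicle-exposed cultures. The strain carries alterations in DNA damage repair.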

[4] = NCI Yeast Anticancer Drug Screen. Data for the cln2 rad14 strain (AID 165);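 also: 0% = growth equal to vehicle treated cultures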; settings: S. cerevisiae cln2 rad14 strain, at 50.0 µM, stronger effect = higher value
Outline: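 Relative to vehicle controls, growth inhibition of compound-treated cln2 rad14 yeast was recorded.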

[5] = NCI Yeast Anticancer Drug Screen. Data for the bub3 strain (AID 167); settings: S. cerevisiae bub3 mutant strain, at 50.0 µM, stronger effect = higher value
Outline: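 Whole-cell yeast assay. The mutant strain was incubated with compounds, and growth inhibition was determined by comparison with vehicle-treated cells.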

[6] = NCI Yeast Anticancer Drug Screen. Data for the mlh1 rad18 strain (AID 175); settings: S. cerevisiae mlh1 rad18 strain growth inhibition; at 50.0 µM; stronger effect = higher value
Outline: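 Test agents were incubated with a yeast strain of defined genotype (DNA damage repair defect). Inhibition of growth was derived by comparison with vehicle-exposed cultures.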

Measured: growth inhibition

OC1c2ccccc2-c2ccc(NCc3ccc4c(c3)OCO4)cc21 (stereo not given)
inactive: [1] 48.8% | [2] -11.2% | [3] 17.4% | [4] -5.2% | [5] -4.1% | [6] 19.4%

COc1ccc(C(=O)N=Nc2ccccc2)cc1
inactive: [1] 0.05% | [2] 0.7% | [3] -6.85% | [4] -49.9% | [5] 3.35% | [6] -13.1%

CC1=Nc2nc(=NCCCN(C)C)nc3cccc(n23)N1
inactive: [1] 7.6% | [2] -1.35% | [3] 7.65% | [4] 11.2% | [5] 6.4% | [6] 4%

CC[N+](C)(CC)CCOC(C)=O
inactive: [1] 8.55% | [2] -12.1% | [3] -5.95% | [4] 11.2% | [5] -6.5% | [6] 8.3%

O=S1(=O)C2CCCCCC2(N2CCOCC2)C1C1CCCCC1 (stereo not given)
inactive: [1] 16.7% | [2] 22.4% | [3] -0.45% | [4] 25.4% | [5] 6% | [6] 15.1%

N#CC(c1cccs1)C1CCCCC1 (stereo not given)
inactive: [1] 9.4% | [2] -0.5% | [3] 2.05% | [4] -11.8% | [5] 2.65% | [6] -1.3%

CCOC(=O)C(C(C)=O)C(NO)C(Cl)(Cl)Cl (stereo not given)
inactive: [1] 5.4% | [2] 13.6% | [3] 3.4% | [4] 17.1% | [5] 2.2% | [6] -3.05%

Cc1[nH]c(=O)[nH]c(=O)c1C
inactive: [1] 4.05% | [2] -36.1% | [3] 1.8% | [4] 27.4% | [5] -11.9% | [6] 7.35%

CC(C)(C)NC(=O)c1cccc(C(N)=O)n1
inactive: [1] -10.4% | [2] -16.1% | [3] -11.8% | [4] -21.6% | [5] -4.25% | [6] -0.6%

O=C(NC(=S)Nc1ccc2ccccc2c1)c1ccc(Cl)cc1Cl
inactive: [1] -1.45% | [2] 1.2% | [3] 28.2% | [4] -10.6% | [5] 23.4% | [6] -41.1%

CCCC(=O)OCC1OC2OC(C)(C)OC2C2OC(C)(C)OC12 (stereo not given)
inactive: [1] -4.45% | [2] -2.55% | [3] 10.8% | [4] 8.55% | [5] 15.8% | [6] -6.25%

CCCC(=O)Oc1ccc(CC)cc1
inactive: [1] 25.5% | [2] 15.4% | [3] 8.75% | [4] -20.4% | [5] 14.5% | [6] 20.9%

[N-]=[N+]=NC1CC(n2ccc(N)nc2=O)OC1CO (stereo not given)
inactive: [1] -3.9% | [2] 13.6% | [3] 0.8% | [4] -6.65% | [5] -8.95% | [6] 8.8%

CC1C(=O)N(c2ccccc2)C1c1ccccc1 (stereo not given)
inactive: [1] -18.6% | [2] -31.3% | [3] -11.9% | [4] -24.6% | [5] 2.95% | [6] -19.6%

N#CC1=CN(Cc2ccccc2)C(c2ccccc2)C=C1 (stereo not given)
inactive: [1] 23.2% | [2] -2.15% | [3] -3.9% | [4] 4.65% | [5] 35.9% | [6] 27%

CCCCOCCOCC(C)O (stereo not given)
inactive: [1] 14.9% | [2] 10.2% | [3] 37.2% | [4] -24.4% | [5] -8.4% | [6] 2.05%

OCc1cccc(F)c1
inactive: [1] -15.4% | [2] -42.6% | [3] -31.4% | [4] 8.1% | [5] -21.4% | [6] -5.35%

O=C(c1ccc(Cl)cc1)C(c1ccccc1)N1CCCCC1 (stereo not given)
inactive: [1] 2.05% | [2] -8.15% | [3] -0.1% | [4] -45.8% | [5] -1.6% | [6] 6.85%

C[n+]1cccc(C(=O)O)c1-c1ccccc1
inactive: [1] 20.4% | [2] 5.9% | [3] 5.85% | [4] -39.5% | [5] 4.55% | [6] 10.3%

c1ccc2c(c1)ccc1c3ccccc3ncc21
inactive: [1] 62.8% | [2] 27.8% | [3] 32.6% | [4] 35.5% | [5] 0.75% | [6] 23.1%

Fc1ccc2cc3cccc[n+]3cc2c1
inactive: [1] 27.1% | [2] 7.05% | [3] 32.4% | [4] 14.4% | [5] 10.1% | [6] 2.35%

CCN(CC)CCNC(=O)c1ccc(NCN2C(=O)NC(c3ccccc3)(c3ccccc3)C2=O)cc1
inactive: [1] -24.1% | [2] 3.4% | [3] 8.45% | [4] 26.3% | [5] 15.7% | [6] 50.8%

N#CCCN(C1=NN(C(=O)CC(=O)Nc2ccc(Cl)cc2)C(c2ccccc2)C1)c1ccc(Cl)cc1 (stereo not given)
inactive: [1] 14.3% | [2] -13.7% | [3] -17.6% | [4] 10.7% | [5] -5.55% | [6] -8.35%

CN(C)C(=N)N
inactive: [1] -28.9% | [2] 6.3% | [3] -27.4% | [4] -21.6% | [5] -0.7% | [6] -18.4%

COc1ccc(-n2[nH]c3c(cnc4ccccc43)c2=O)cc1
inactive: [1] 6.35% | [2] -33.9% | [3] -33% | [4] -10.8% | [5] -22.8% | [6] 2%

COc1ccc(C(=O)/C=C/c2c[nH]c3ccccc23)c(O)c1
inactive: [1] 15.8% | [2] 9.85% | [3] 26.3% | [4] -43.2% | [5] 9.9% | [6] 22.4%

Cn1c(=O)c2[nH]c(=S)[nH]c2n(C)c1=O
inactive: [1] -5.85% | [2] -20.7% | [3] -3% | [4] 11.1% | [5] -18.2% | [6] -4.75%

CCN(CC)c1ccc(C(C#N)(c2ccc(N(CC)Cc3cccc(S(=O)(=O)O)c3)cc2)c2ccc(N(CC)Cc3cccc(S(=O)(=O)O)c3)cc2)cc1
inactive: [1] -1% | [2] 8.15% | [3] 4.55% | [4] -7.7% | [5] -7.45% | [6] 29.6%

CCCCNC(=O)c1ccccc1C
inactive: [1] 4.8% | [2] 4.7% | [3] -6.7% | [4] -34.9% | [5] 2.25% | [6] 1.35%

Fc1ccc2nncc(/C=C/c3ccccc3F)c2c1
inactive: [1] 11.3% | [2] 7.6% | [3] 8.4% | [4] -4.85% | [5] 11% | [6] -3.5%

O=c1c(Br)c(-c2ccccc2Br)[nH]c2ccccc12
inactive: [1] -1.25% | [2] 13.7% | [3] 11.3% | [4] 0.4% | [5] -3.45% | [6] -13.9%

COc1ccc(/C(Cl)=C(\CN(C)C)c2ccc(OC)c(OC)c2)cc1OC
inactive: [1] 41.5% | [2] 18.6% | [3] 10.3% | [4] 27.9% | [5] -5.85% | [6] 24.1%

COc1cc(O)c(O)cc1C(C)(C)C
inactive: [1] 35.9% | [2] 24.6% | [3] 45.4% | [4] -11.7% | [5] 36.5% | [6] -1.25%

COC1(OC)CC2C(=O)N(Cc3ccccc3)C1C(S(=O)(=O)c1ccccc1)C2S(=O)(=O)c1ccccc1 (stereo not given)
inactive: [1] 27.6% | [2] 29.5% | [3] 45.5% | [4] -31.7% | [5] 50.2% | [6] 64.8%

Nc1nc(-c2ccccn2)cc(-c2cc(-c3ccccn3)nc(N)n2)n1
inactive: [1] -12.1% | [2] -11.6% | [3] -18.2% | [4] -0.7% | [5] -9.75% | [6] 6.25%

COc1ccc(C2OC(=O)C(=O)C2=O)cc1OC (stereo not given)
inactive: [1] -25.9% | [2] -25.4% | [3] -8.45% | [4] -17.4% | [5] 8.7% | [6] -8.65%

Cc1cc2c(C#N)c3ccccc3c(=O)n2c2ccccc12
inactive: [1] -0.95% | [2] 6.75% | [3] -1.25% | [4] -7.4% | [5] -13.7% | [6] 3.4%

N/N=C(\c1nc2ccc([N+](=O)[O-])cc2[nH]c1=O)C(O)c1ccc(Cl)c(Cl)c1 (stereo not given)
inactive: [1] 5.7% | [2] -6.65% | [3] -11.1% | [4] -12.7% | [5] 22.3% | [6] -6.6%

COc1ccc(NC(=O)C(=O)NNC(=O)c2sc(NNC(C)=O)nc2C)c([N+](=O)[O-])c1
inactive: [1] 27.3% | [2] -10.7% | [3] 39.2% | [4] 8.4% | [5] 20.6% | [6] 5.3%

O=C(c1ccccc1)c1ccccc1-c1nc2ccccc2c(=O)o1
inactive: [1] 11.8% | [2] -6.65% | [3] 1.65% | [4] 29.9% | [5] 30.8% | [6] -0.8%
